Compound activity: PubChem, National Center for Advancing Translational Sciences (NCATS)
uPA surface inh: cell surface uPA generation inhibition; cell surface uPA generation assay, qHTS; Potency, µM (titrated, usually from 38.3 µM), for the others: at the highest dose activity change, negative = inhibition, actives largely listed as inhibitors; 330,000 tested, 0.31% active; AID 540303; active means well fitted inhibition curve with a large enough effect; inconclusive means small, poorly fitted or top-dose-only effect; inactive means no such curve, though single readings can be large or run the other way; tested in mouse RAW 264.7 cells; further: on the % scale 0 is the no-effect control and ±100 the full control effect; nearly all actives have a fitted effect of over 55% in size
FLuc modulator: inhibits or activates purified firefly luciferase, miR-21 counter-screen; purified FLuc, Km substrates, luminescence inhibition; Potency, µM (highest dose often 57.5 µM), inactives show at the top dose activity change, negative = inhibition, most hits filed as inhibitors; 360,000 tested, 6.9% active; AID 588342;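 further: plate controls were vehicle for no effect and reference inhibitor for full effect; nearly all actives have a fitted effect of over 55% in size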
Target sequence (P08659 whole entry, looked up): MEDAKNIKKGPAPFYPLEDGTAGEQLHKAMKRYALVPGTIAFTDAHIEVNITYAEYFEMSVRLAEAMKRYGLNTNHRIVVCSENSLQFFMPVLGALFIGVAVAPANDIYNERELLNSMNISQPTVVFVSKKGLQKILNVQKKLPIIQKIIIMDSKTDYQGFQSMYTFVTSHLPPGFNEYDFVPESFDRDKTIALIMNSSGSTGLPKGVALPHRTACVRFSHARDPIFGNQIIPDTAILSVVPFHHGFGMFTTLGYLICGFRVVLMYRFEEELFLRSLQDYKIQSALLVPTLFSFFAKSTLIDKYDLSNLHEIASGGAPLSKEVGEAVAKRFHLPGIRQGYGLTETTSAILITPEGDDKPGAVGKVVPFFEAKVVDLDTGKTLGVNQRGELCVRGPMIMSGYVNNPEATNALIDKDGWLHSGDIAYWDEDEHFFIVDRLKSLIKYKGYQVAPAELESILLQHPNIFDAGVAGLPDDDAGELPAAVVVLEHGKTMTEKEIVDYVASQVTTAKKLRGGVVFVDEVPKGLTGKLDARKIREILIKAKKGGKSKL
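Purified P. pyralis luciferase (10nM final) with 10uM D-luciferin and 10uM ATP (Km levels) in 50mM Tris acetate pH 7.5, 10mM Mg acetate, 0.01% Tween-20, 0.05% BSA; qHTS 6-point titration, ~60 µM downward; luminescence read.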
ELG1 genotox: inducers of genotoxicity in HEK293T ELG1-luciferase cells; 330,000 tested, 1.3% active; HEK293T ELG1-luciferase reporter, luminescence, 16 h; Potency, µM (highest dose often 46 µM), for inactives: at the top dose activity change, positive = activation, most hits filed as activators; further: % of control where 0% means no effect; nearly all actives have a fitted effect of over 60% in size
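HEK293T cells expressing luciferase-tagged ELG1 were exposed to compound or DMSO vehicle for 16 hr at 37 °C and 5% CO2. Luciferase activity was then measured with ONE-Glo after 30 min at room temperature.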
NPC1 promoter act: activators of NPC1 promoter. 320,000 tested, 2.4% active. AID 485313. Potency, µM (highest dose often 9.22 µM), for inactives: top-dose activation, most hits filed as activators. Huh7 NPC1 promoter luciferase reporter, 24 h; further: % of control where 0% means no effect; nearly all actives have a fitted effect of over 60% in size
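Compounds in DMSO were transferred onto Huh7 NPC1-luciferase reporter cells pre-incubated 2 h; after 24 h at 37 °C, Amplite reagent was dispensed and luminescence recorded 10 min later.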
SMN2 splice up: enhancers of SMN2 splice variant expression; 210,000 tested, 2.8% active; Potency, µM (series often up to 46.1 µM), for the others: top-dose activity change, positive = activation, most hits filed as activators; HEK293 SMN2-luciferase splicing reporter, luminescence, 30-36 h; further: % of control where 0% means no effect; nearly all actives have a fitted effect of over 55% in size
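HEK293 cells carry an SMN2 minigene-luciferase reporter in which exon 7 inclusion puts luciferase in frame. Cells were seeded at 2000 cells/well, attached for 10-12 hours, then exposed to compounds for 30-36 hours at 37C before ONE-Glo luminescence.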
Rab9 promoter act: Rab9 promoter activation | Potency, µM (doses to about 9.22 µM), inactives show at the highest dose activation, negative = inhibition, actives largely listed as activators | Huh7 Rab9 promoter-luciferase reporter, luminescence, 24 h | 320,000 tested, 2.8% active; further: % of control where 0% means no effect; nearly all actives have a fitted effect of over 60% in size
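Quantitative HTS format; Huh7 Rab9-luciferase reporter cells (1500/well) receive compound 2 h post-plating, incubate 24 h at 37 °C, then get luciferase reagent for 10 min before luminescence reading.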
Active calls of the source: *; u = inconclusive; x = no result shown; [ ] = another dose, or the depositor's remark. Rows were chosen to be rich in hits. Some 7.3% of all compounds tested hit in one or more screens of this group. Unless noted, the call rests on the fitted dose curve; in most records, active means well fitted curve in the direction sought with a large enough effect; inconclusive means small, poorly fitted or top-dose-only effect, or another doubt; inactive means no such curve, though single readings can be large; an effect the other way counts as inactive or inconclusive. Potency means the concentration at half of the fitted maximal effect.

SMILES | uPA surface inh | FLuc modulator | ELG1 genotox | NPC1 promoter act | SMN2 splice up | Rab9 promoter act
CC(=O)Nc1cccc(NC(=O)c2ccco2)c1 | 0.2% | -10.9% | -0.6% | 0.3% | 21.6% | -0.4%
Cc1nn(-c2ccccc2)c(Cl)c1/C=N/NC(=O)c1ccn[nH]1 | u | 0.757µM* | 8.2µM* | 0.224µM* | x | 1.12µM*
CCOC(=O)c1ccc(N=Nc2c(C)c(C#N)c(O)[nH]c2=O)cc1 | 2.6% | 2.69µM* | u | 15.8% | 49.9% | 4.47µM*
COc1ccc2c(c1)C(=O)CC(c1ccc3c(c1)OCCO3)O2 (centres undefined) | -3.6% | 21.3µM* | 14.5% | u | x | u
COc1ccc(-c2cc3ccc(OCC(=O)NCC4CCC(C(=O)O)CC4)cc3oc2=O)cc1 (centres undefined) | u | 0.953µM* | u | 3.16µM* | x | 4.47µM*
COc1cc(OC)c(NC(=O)C(Cc2ccccc2)NS(=O)(=O)c2cccc3nsnc23)cc1Cl (centres undefined) | x | -12.1% | x | x | 1.5% | x
CC1=C(C(N)=O)C(c2cccc(C)c2)n2nc(-c3cccc(C)c3)nc2N1 (centres undefined) | x | -12.1% | x | x | 2.2% | x
CCOC(=O)c1ccc(NC(=O)CCn2c(=O)c3cccn3c3cccnc32)cc1 | x | 1.1% | x | x | x | x
CC1=C(C(=O)Nc2ccc(C)cc2C)C(c2ccc(O)cc2)n2nc(SCC(=O)c3ccc(C)cc3)nc2N1 (centres undefined) | x | -6.6% | x | x | x | x
O=C(COC(=O)CCN=C1NS(=O)(=O)c2ccccc21)NNC(=O)c1ccccc1 | 2.3% | 11.2% | 1.9% | -2.6% | x | -1.2%
Fc1ccc(-c2ccc(CNCCSc3nnnn3-c3ccccc3)o2)cc1 | x | -19.7% | x | x | x | x
COCCN(C(=O)CSc1nnc(Nc2ccc(C)cc2)s1)c1c(N)n(CC(C)C)c(=O)[nH]c1=O | -3.3% | 10.7µM* | 2.2% | -2.0% | 11.8% | -1.0%
Cc1ccc(N2C(S)=C(C#N)C(=O)NC23CCCCC3)cc1 | -5.5% | 16.9µM* | 1.0% | -2.3% | 19.0% | -4.5%
Cc1nn(-c2ccccc2)c(Cl)c1/C=N/Nc1nc2ccccc2[nH]1 | u | 0.477µM* | 2.59µM* | 0.562µM* | x | 0.447µM*
COc1ccc(O)c(C(=O)c2cnn(-c3ccc(Cl)cc3)c2)c1 | 2.1% | 16.9µM* | 4.3% | 3.6% | x | 18.0%
Cc1ccc(-c2nc(C=Nc3ccccc3)c(O)o2)cc1 | -22.3% | 9.53µM* | u | 17.6% | x | u
CCOc1ccc2c(c1)c(N=Nc1cccc(C(=O)O)c1)c(O)n2C | -3.2% | u | u | u | u | u
CC(C)Oc1ccc(C(=O)Nc2cccc3cccnc23)cc1 | 0.2% | 10.7µM* | 9.9% | 11.1% | x | 20.2%
COc1cccc(CNC(=O)c2cccc(NC(=O)c3nsc4ccccc34)c2)c1 | x | 6.75µM* | x | x | x | x
O=C(O)COc1ccc2c(c1)O/C(=C\c1cccs1)C2=O | -3.2% | 1.9µM* | 1.2% | -4.9% | x | -0.9%
O=c1c(-c2cccs2)nc2cnc(Oc3ccccc3)nc2n1C1CC1 | x | x | x | x | -12.3% | x
Cc1ccccc1C(=O)Nc1cccc(NC(=O)c2ccccc2[N+](=O)[O-])c1 | 4.47µM* | u | 3.2% | -3.2% | x | 10.5%
COC(=O)c1ccc(-c2ccc(/C=N/N3C(=O)C4C5C=CC(CC5)C4C3=O)o2)cc1 (centres undefined) | -0.3% | 23.9µM* | -6.9% | 3.16µM* | 5.01µM* | 3.16µM*
COc1cccc(CN(C)C(=O)c2ccc3c(=O)n4c(nc3c2)CCC4)c1 | 11.2% | 1.8% | 8.0% | 2.5% | x | 2.9%
CCOc1ccc(N2Cc3ccccc3C2)cc1 | 1.2% | 12µM* | 23.1µM* | u | u | 3.55µM*
SMILES | uPA surface inh | FLuc modulator | ELG1 genotox | NPC1 promoter act | SMN2 splice up | Rab9 promoter act
COc1cccc(-c2cc(C(=O)NCc3cccs3)no2)c1 | 0.5% | 4.78µM* | 23.1µM* | 3.16µM* | x | 3.16µM*
Cc1ccn2cc(-c3ccc4c(c3)NC(=O)CO4)nc2c1 | u | 2.39µM* | u | 1.26µM* | 5.62µM* | 0.562µM*
CO[C@@H](CCOCc1ccccc1)C[C@H]1O[C@H](C(=O)OC(C)C)C=C[C@@H]1C | x | x | x | x | 15.0% | x
Cc1cnn(-c2cc(N/N=C/c3ccccc3)ncn2)c1 | x | u | 2.2% | 15.2% | -1.2% | 2.2%[1.84 µM]
Cc1ccc(NC(=O)c2cccn2-c2nnc(N3CCCCC3)s2)cc1Cl | x | 39.9% | x | x | x | x
O=C(CSc1nnc2ccccn12)Nc1cccc(-c2nc3ccccc3s2)c1 | 1.5% | -19.5% | u | 3.55µM* | 14.1µM* | u
Cc1ccc2c(c1)c(N=Nc1cccc(C(=O)O)c1)c(O)n2C | -9.5% | 15.1µM* | 6.4% | 17.2% | x | -0.7%
Cc1cn2c(=O)cc(COc3cccc(NC(=O)c4ccc(C(C)(C)C)cc4)c3)nc2s1 | x | 1.2µM* | x | x | 9.2% | x
Cc1[nH]c2ccccc2c1/C=N/Nc1nc2ccccc2[nH]1 | -5.6% | 4.26µM* | u | u | x | 18.3%
COc1cc(/C=C2\CCCc3c2nc2ccccc2c3C(=O)O)cc(Br)c1O | -0.1% | u | -0.5% | -4.1% | x | 0.1%
COc1ccc(-n2cc(CNCc3cnc4ccccn34)c(-c3cccc(F)c3)n2)cc1 | -2.6% | 8.49µM* | -13.9% | 5.2% | x | 0.8%
COc1ccc(-c2nc(-c3ccccc3)c(NC(C)C)o2)cc1 | x | x | x | x | 5.8% | x
COc1ccc(NS(=O)(=O)c2cccc(C(=O)OCC(=O)N3CCN(c4ccc(OC)cc4)CC3)c2)cc1 | u | -18.5% | u | -4.2% | x | -9.3%
NC1=NC(=O)/C(=C/c2cccs2)S1 | x | u | 2.5% | -8.9% | 33.6% | x
O=C(CNCc1ccccc1Cl)Nc1ccc2c(c1)OCCO2 | -11.2% | 21.3µM* | u | 3.16µM* | x | 2.82µM*
O=C(Nc1nccs1)Oc1ccccc1 | 0.2% | -3.5% | 0.1% | 1.3% | -1.4% | -5.1%
O=c1cc(-c2ccccc2)oc2ccc(O)cc12 | u | 9.53µM* | 20.6µM* | 2.82µM* | x | 3.98µM*
CN(C)c1ccc(-c2ccccc2)nn1 | -3.4% | 10.7µM* | 8.2µM* | 1.58µM* | 15.8µM* | 1.58µM*
COc1cccc(-n2cc(-c3ccc(F)cc3)[nH]c2=S)c1 | -8.7% | u | u | 1.58µM* | x | 0.316µM*
